# Test results reported in article PMC7862700, “An all-to-all approach to the identification of sequence-specific readers for epigenetic DNA modifications on cytosine”.
# Tests used:
# Test in all cases: DAPPL (digital affinity profiling via proximity ligation, sequencing); 10 mM Tris-HCl pH 7.5, 50 mM NaCl, 1 mM DTT, 4% glycerol, room temperature, 30 min; GST-TFs on glutathione beads, 16-mer random dsDNA library, 0.1% formaldehyde crosslink after washing; high values mean tight binding
# [1] = target: T1, FEV (Homo sapiens, UniProt Q99581 1-238); conditions: protein: recombinant; tags: N-terminal GST; dsDNA, one strand shown
# T1 sequence: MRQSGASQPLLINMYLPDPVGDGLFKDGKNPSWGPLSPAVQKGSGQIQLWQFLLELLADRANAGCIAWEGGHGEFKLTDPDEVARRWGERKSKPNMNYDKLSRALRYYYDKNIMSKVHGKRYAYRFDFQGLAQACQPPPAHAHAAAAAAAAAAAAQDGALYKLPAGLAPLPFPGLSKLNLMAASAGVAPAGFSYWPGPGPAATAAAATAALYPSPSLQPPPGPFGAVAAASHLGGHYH
# Outline: (§1)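 In yeast, human transcription factors were expressed with a GST fusion, then pulled down on glutathione beads and given DNA barcodes. Pooled with a tag-only sample, they were exposed to 200 nmole of a 16-mer random double-stranded DNA library (Tris/NaCl/DTT/glycerol buffer, room temperature, 30 min), washed, crosslinked with 0.1% formaldehyde, proximity-ligated using BsaI/T4 ligase for 1 h at 37 °C, PCR-amplified and read on an Illumina NextSeq500. Each hexamer's frequency of reads for a factor, divided by the matching frequency for the tag-only sample, gives the binding signal.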
# [2] = target: ETV5 (Homo sapiens, UniProt P41161 1-510); conditions: protein: recombinant; tags: N-terminal GST; dsDNA, one strand shown
# Outline: as §1
# [3] = target: HSF1 (Homo sapiens, UniProt Q00613 1-529); conditions: protein: recombinant; tags: N-terminal GST; chain copies: 3; dsDNA, one strand shown
# Outline: as §1
# [4] = target: T2, SPIC (Homo sapiens, UniProt Q8N5J4 1-248); conditions: protein: recombinant; tags: N-terminal GST; dsDNA, one strand shown
# T2 sequence: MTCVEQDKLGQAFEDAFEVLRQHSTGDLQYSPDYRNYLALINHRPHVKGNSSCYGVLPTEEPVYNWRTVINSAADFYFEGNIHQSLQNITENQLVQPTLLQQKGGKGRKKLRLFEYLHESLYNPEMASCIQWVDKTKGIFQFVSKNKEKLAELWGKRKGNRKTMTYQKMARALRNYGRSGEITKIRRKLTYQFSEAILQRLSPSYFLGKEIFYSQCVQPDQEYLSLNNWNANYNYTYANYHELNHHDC
# Outline: as §1
# [5] = target: ELF4 (Homo sapiens, UniProt Q99607 1-663); conditions: protein: recombinant; tags: N-terminal GST; dsDNA, one strand shown
# Outline: as §1
# [6] = target: T3, ELK4 (Homo sapiens, UniProt P28324-2 1-405); conditions: protein: recombinant; tags: N-terminal GST; dsDNA, one strand shown
# T3 sequence: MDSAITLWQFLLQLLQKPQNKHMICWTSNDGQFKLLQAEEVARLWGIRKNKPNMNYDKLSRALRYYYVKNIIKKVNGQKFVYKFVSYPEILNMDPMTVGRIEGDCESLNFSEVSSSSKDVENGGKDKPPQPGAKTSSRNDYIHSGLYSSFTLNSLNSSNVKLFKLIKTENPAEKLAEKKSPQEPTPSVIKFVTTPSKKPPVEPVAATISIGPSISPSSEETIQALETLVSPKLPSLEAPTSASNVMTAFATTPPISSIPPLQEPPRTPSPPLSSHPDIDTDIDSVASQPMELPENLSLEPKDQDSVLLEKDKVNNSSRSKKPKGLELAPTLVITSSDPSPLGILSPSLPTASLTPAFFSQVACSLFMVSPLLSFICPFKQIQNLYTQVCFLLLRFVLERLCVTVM
# Outline: as §1
# [7] = target: T4, ETV2 (Homo sapiens, UniProt O00321 1-342); conditions: protein: recombinant; tags: N-terminal GST; dsDNA, one strand shown
# T4 sequence: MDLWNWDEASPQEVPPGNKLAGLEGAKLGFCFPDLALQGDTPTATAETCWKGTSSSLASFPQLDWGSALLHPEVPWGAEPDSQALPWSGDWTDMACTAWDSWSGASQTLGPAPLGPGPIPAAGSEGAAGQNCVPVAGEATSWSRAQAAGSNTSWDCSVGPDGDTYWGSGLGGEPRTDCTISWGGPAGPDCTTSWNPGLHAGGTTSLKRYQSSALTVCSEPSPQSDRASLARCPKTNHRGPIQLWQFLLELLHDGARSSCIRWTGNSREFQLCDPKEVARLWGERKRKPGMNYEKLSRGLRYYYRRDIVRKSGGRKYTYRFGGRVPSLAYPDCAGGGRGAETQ
# Outline: as §1
# [8] = target: T5, ELF3 (Homo sapiens, UniProt P78545 1-371); conditions: protein: recombinant; tags: N-terminal GST; dsDNA, one strand shown
# T5 sequence: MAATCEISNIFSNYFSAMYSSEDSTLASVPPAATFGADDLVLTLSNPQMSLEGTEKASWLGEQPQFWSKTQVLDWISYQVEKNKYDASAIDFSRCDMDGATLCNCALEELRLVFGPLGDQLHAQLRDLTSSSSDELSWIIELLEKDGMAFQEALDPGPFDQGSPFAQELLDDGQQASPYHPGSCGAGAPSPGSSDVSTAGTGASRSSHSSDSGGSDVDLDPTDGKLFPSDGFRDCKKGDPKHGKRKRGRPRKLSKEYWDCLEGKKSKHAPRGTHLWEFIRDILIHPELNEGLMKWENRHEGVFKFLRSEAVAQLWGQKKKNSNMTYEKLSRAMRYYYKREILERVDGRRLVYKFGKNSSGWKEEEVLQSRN
# Outline: as §1
# [9] = target: CRX (Homo sapiens, UniProt O43186 1-299); conditions: protein: recombinant; tags: N-terminal GST; dsDNA, one strand shown
# Outline: as §1
# [10] = target: ETV1 (Homo sapiens, UniProt P50549 1-477); conditions: protein: recombinant; tags: N-terminal GST; dsDNA, one strand shown
# Outline: as §1
# [11] = target: T6, ERF (Homo sapiens, UniProt P50548 1-548); conditions: protein: recombinant; tags: N-terminal GST; dsDNA, one strand shown
# T6 sequence: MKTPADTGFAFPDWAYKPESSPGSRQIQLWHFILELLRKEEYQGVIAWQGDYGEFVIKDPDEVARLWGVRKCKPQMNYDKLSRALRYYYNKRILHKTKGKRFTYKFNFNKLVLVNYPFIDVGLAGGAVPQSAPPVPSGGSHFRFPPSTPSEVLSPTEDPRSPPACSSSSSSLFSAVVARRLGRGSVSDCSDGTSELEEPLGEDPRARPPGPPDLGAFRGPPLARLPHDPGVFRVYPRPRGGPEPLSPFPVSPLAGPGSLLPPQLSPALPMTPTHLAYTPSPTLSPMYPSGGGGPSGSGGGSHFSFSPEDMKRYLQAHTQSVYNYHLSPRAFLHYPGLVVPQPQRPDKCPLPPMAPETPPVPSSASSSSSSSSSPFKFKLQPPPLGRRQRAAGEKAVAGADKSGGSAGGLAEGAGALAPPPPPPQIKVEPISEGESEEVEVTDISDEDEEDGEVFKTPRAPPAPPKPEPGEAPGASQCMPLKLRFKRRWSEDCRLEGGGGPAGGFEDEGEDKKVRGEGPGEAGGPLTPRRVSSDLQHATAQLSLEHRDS
# Outline: as §1
# [12] = target: T7, ETV3L (Homo sapiens, UniProt Q6ZN32 1-361); conditions: protein: recombinant; tags: N-terminal GST; dsDNA, one strand shown
# T7 sequence: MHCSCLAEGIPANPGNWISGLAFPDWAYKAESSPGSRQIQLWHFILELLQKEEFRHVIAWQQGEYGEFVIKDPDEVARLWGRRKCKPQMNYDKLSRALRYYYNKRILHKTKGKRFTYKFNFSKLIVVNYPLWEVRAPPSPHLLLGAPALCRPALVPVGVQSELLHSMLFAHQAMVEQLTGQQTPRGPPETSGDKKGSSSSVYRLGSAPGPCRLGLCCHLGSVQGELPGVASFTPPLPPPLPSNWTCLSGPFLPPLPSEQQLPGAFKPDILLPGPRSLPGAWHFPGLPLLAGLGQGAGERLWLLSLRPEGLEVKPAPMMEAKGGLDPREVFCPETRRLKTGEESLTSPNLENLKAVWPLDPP
# Outline: as §1
# [13] = target: T8, ETS2 (Homo sapiens, UniProt P15036 1-469); conditions: protein: recombinant; tags: N-terminal GST; dsDNA, one strand shown
# T8 sequence: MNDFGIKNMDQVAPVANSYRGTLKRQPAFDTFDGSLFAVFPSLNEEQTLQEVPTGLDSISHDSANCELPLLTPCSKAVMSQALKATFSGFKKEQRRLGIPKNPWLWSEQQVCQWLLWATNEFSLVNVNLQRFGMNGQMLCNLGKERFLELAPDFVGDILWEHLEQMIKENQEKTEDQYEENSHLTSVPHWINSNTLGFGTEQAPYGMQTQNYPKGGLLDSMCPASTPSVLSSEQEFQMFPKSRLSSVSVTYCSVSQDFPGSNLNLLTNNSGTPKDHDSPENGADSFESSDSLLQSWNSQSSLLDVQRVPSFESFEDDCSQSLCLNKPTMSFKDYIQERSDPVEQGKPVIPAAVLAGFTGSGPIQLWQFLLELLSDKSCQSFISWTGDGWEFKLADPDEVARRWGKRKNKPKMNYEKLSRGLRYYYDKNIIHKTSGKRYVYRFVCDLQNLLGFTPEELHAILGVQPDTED
# Outline: as §1
# [14] = target: T9, SPDEF (Homo sapiens, UniProt O95238 1-335); conditions: protein: recombinant; tags: N-terminal GST; dsDNA, one strand shown
# T9 sequence: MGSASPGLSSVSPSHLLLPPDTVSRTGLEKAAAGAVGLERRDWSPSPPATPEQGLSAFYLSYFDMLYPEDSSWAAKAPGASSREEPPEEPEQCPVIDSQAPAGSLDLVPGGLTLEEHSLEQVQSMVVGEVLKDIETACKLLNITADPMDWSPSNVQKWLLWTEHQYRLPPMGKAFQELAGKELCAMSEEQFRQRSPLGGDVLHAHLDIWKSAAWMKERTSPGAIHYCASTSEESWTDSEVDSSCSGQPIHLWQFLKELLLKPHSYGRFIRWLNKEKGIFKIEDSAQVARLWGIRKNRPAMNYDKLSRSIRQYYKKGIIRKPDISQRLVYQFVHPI
# Outline: as §1
# [15] = target: T10, ETV7 (Homo sapiens, UniProt Q9Y603 1-341); conditions: protein: recombinant; tags: N-terminal GST; dsDNA, one strand shown
# T10 sequence: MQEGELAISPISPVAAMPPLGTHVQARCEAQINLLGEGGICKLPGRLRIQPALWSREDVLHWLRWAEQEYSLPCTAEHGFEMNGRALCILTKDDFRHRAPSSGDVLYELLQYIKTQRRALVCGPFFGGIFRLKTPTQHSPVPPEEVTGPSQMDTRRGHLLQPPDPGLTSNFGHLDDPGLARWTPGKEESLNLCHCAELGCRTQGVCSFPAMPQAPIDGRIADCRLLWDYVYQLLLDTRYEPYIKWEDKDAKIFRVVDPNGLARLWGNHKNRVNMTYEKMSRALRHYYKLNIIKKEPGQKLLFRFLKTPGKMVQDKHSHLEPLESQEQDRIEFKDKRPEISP
# Outline: as §1
# [16] = target: T11, ELF5 (Homo sapiens, UniProt Q9UKW6-2 1-255); conditions: protein: recombinant; tags: N-terminal GST; dsDNA, one strand shown
# T11 sequence: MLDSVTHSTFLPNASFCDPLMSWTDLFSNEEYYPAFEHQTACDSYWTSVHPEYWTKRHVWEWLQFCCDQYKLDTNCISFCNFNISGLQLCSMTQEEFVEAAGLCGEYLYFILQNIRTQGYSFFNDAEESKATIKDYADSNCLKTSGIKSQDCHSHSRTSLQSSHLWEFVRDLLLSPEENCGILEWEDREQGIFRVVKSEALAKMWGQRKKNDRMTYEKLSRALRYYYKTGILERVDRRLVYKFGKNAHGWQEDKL
# Outline: as §1
# [17] = target: T12, ETV3 (Homo sapiens, UniProt P41162-2 1-143); conditions: protein: recombinant; tags: N-terminal GST; dsDNA, one strand shown
# T12 sequence: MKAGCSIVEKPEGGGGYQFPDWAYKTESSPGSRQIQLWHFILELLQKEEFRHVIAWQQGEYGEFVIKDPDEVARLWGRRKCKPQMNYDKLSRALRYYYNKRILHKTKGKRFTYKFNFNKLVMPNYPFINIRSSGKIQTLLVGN
# Outline: as §1
# [18] = target: ETV6 (Homo sapiens, UniProt P41212 1-452); conditions: protein: recombinant; tags: N-terminal GST; dsDNA, one strand shown
# Outline: as §1
# ETV1, sequence (P50549 whole entry): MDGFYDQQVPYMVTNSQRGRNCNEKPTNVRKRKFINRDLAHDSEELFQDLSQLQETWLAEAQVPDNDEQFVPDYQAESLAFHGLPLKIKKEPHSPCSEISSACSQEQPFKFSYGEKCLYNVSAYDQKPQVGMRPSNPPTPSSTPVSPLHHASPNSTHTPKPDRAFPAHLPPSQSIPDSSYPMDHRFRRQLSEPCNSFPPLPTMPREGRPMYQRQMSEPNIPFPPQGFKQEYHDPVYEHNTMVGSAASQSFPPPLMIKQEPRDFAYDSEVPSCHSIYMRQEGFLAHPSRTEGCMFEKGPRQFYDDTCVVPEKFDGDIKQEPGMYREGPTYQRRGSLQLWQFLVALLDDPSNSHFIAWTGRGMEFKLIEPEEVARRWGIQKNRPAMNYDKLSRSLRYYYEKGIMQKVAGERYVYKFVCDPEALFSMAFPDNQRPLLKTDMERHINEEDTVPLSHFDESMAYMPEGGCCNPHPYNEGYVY
# ETV6, sequence (P41212 whole entry): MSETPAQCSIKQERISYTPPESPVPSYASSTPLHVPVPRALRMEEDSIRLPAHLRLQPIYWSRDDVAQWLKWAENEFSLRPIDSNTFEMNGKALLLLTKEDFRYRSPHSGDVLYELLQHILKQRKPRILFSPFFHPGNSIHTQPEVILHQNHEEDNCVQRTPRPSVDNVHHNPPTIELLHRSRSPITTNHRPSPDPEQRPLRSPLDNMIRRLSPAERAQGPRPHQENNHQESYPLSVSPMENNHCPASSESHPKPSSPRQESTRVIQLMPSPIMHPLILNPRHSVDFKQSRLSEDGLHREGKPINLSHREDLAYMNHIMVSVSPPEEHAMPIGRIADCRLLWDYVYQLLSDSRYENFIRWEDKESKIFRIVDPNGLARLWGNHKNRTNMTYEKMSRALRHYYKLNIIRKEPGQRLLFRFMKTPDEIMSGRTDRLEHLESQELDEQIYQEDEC
# ETV5, sequence (P41161 whole entry): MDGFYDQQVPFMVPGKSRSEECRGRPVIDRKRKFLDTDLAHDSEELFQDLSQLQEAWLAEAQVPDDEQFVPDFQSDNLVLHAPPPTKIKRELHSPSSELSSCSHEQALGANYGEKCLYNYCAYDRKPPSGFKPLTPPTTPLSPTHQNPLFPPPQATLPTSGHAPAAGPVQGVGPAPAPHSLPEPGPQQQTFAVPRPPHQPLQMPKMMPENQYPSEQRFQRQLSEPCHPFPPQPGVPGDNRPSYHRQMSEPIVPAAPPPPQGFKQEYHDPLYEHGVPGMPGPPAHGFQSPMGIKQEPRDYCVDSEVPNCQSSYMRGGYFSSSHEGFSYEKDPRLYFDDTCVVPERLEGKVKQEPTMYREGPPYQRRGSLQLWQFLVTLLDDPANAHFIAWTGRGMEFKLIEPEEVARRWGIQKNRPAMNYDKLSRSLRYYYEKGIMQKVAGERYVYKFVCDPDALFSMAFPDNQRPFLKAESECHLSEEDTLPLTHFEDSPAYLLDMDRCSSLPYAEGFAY
# CRX, sequence (O43186 whole entry): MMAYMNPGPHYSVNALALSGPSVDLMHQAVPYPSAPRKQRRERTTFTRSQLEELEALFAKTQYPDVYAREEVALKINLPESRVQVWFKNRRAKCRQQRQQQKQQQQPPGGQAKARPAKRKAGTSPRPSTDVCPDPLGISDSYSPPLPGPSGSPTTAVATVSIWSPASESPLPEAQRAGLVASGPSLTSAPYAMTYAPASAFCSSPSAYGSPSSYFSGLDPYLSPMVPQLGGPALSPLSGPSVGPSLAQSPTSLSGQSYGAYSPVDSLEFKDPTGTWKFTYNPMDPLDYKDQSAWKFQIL
# ELF4, sequence (Q99607 whole entry): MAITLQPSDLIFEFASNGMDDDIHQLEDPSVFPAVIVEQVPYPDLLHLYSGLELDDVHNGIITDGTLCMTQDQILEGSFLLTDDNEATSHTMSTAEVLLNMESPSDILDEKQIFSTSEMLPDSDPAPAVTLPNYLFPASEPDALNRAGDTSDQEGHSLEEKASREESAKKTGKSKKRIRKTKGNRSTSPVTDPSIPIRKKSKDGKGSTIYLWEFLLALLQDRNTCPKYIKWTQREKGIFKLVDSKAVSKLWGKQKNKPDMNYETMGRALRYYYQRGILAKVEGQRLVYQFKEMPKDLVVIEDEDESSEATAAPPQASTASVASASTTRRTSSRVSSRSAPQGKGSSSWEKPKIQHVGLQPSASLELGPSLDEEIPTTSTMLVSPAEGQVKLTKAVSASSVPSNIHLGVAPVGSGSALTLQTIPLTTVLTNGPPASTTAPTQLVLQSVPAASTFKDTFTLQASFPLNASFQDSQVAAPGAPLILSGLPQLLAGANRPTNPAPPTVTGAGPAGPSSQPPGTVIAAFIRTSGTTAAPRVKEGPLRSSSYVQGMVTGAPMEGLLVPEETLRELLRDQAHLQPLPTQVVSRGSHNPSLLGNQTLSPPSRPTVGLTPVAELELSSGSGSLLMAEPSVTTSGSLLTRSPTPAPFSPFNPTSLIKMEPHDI
# HSF1, sequence (Q00613 whole entry): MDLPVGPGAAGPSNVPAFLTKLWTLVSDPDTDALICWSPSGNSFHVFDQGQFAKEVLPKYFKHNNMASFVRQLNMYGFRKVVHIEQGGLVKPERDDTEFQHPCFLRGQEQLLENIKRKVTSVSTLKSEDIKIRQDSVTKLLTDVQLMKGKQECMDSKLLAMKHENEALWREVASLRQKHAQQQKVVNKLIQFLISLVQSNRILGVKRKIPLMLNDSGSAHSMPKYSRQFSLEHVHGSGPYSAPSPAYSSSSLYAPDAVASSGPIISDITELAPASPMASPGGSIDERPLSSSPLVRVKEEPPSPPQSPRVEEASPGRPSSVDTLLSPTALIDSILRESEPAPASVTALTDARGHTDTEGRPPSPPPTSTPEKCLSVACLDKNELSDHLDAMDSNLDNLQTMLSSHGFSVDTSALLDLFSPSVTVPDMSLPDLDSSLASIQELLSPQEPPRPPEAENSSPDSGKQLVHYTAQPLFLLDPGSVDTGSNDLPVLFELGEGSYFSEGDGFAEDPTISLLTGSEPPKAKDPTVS
sequence,measurement,setting,value
GAACTT,binding signal,[1],"1.72 fold enrichment (6-mer frequency, TF over GST control)"
same,binding signal,[2],"1.66 fold enrichment (6-mer frequency, TF over GST control)"
same,binding signal,[3],"2.03 fold enrichment (6-mer frequency, TF over GST control)"
same,binding signal,[4],"1.71 fold enrichment (6-mer frequency, TF over GST control)"
same,binding signal,[5],"1.52 fold enrichment (6-mer frequency, TF over GST control)"
same,binding signal,[6],"1.48 fold enrichment (6-mer frequency, TF over GST control)"
same,binding signal,[7],"1.44 fold enrichment (6-mer frequency, TF over GST control)"
same,binding signal,[8],"1.5 fold enrichment (6-mer frequency, TF over GST control)"
same,binding signal,[9],"1.32 fold enrichment (6-mer frequency, TF over GST control)"
same,binding signal,[10],"1.68 fold enrichment (6-mer frequency, TF over GST control)"
same,binding signal,[11],"1.56 fold enrichment (6-mer frequency, TF over GST control)"
same,binding signal,[12],"1.58 fold enrichment (6-mer frequency, TF over GST control)"
same,binding signal,[13],"1.61 fold enrichment (6-mer frequency, TF over GST control)"
same,binding signal,[14],"1.61 fold enrichment (6-mer frequency, TF over GST control)"
same,binding signal,[15],"1.62 fold enrichment (6-mer frequency, TF over GST control)"
same,binding signal,[16],"1.96 fold enrichment (6-mer frequency, TF over GST control)"
same,binding signal,[17],"1.69 fold enrichment (6-mer frequency, TF over GST control)"
same,binding signal,[18],"1.73 fold enrichment (6-mer frequency, TF over GST control)"
